# From the supplement of paper PMC6411743
# ± gives the standard deviation of the averaged measurements. Of roughly 6,200 targets only a part is listed; those with the largest changes were picked by preference.
# Compound: Nc1ncnc2c1ncn2[C@@H]1O[C@H](COP(=O)(O)OP(=O)(O)NP(=O)(O)O)[C@@H](O)[C@H]1O [adenylyl imidodiphosphate]
# Test: NP40-soluble protein abundance relative to vehicle (solubility fold change) (ratio); higher = more soluble protein in presence of AMP-PNP
# In short: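 In three independent experiments, Jurkat crude lysate made by Dounce homogenisation was treated for 10 min at room temperature and then 3 min at 37 °C with eight concentrations ranging from 0.1 to 10 mM. It was then solubilised with 0.8% NP40 plus benzonase for 60 min at 4 °C and ultracentrifuged. The supernatant was TMT-labelled for LC-MS/MS, and each value is the fold change against the detergent-processed vehicle for the same replicate, using vsn-normalised intensities.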
# UniProt Q96BP3, sequence (Q96BP3 whole entry): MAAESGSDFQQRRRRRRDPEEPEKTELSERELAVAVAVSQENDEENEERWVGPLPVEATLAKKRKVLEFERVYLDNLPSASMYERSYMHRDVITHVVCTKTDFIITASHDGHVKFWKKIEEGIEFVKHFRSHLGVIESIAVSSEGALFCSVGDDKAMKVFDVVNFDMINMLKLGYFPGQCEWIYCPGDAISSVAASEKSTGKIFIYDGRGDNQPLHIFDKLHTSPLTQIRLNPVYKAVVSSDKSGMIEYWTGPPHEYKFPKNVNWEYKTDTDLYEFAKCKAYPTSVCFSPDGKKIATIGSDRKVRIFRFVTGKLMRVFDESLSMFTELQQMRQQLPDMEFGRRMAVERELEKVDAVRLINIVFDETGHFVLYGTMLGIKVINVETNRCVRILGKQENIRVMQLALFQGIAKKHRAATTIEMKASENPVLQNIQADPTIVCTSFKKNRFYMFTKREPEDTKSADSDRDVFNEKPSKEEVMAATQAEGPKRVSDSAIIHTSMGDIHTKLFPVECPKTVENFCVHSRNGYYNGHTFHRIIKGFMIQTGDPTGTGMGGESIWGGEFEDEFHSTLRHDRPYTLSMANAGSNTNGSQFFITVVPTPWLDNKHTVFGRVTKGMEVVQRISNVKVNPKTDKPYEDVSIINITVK
# UniProt Q8TAT6, sequence (Q8TAT6 whole entry): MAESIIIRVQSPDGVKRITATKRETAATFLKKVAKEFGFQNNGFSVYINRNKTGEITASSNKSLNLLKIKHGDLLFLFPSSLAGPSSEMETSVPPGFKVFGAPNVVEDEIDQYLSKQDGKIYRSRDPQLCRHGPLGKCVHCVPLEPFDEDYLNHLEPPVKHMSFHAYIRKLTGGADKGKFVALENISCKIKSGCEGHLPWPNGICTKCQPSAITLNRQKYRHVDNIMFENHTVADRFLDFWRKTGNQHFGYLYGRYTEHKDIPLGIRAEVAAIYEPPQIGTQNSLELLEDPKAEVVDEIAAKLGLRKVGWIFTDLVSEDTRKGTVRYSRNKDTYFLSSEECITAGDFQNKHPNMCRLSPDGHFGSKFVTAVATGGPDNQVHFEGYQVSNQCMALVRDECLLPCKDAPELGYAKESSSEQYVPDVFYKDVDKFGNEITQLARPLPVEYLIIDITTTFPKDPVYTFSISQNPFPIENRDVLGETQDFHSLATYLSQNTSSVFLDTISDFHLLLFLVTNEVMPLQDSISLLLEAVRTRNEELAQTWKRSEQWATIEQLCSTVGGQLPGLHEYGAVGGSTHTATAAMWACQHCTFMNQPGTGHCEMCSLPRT
# UniProt Q7Z7H5, sequence (Q7Z7H5 whole entry): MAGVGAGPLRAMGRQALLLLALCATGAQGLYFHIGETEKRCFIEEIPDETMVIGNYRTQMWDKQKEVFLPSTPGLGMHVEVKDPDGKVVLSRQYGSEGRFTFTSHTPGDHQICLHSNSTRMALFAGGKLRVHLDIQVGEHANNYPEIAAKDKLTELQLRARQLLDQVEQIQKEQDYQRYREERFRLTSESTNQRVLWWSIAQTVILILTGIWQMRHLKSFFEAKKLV
# UniProt Q658Y4, sequence (Q658Y4 whole entry): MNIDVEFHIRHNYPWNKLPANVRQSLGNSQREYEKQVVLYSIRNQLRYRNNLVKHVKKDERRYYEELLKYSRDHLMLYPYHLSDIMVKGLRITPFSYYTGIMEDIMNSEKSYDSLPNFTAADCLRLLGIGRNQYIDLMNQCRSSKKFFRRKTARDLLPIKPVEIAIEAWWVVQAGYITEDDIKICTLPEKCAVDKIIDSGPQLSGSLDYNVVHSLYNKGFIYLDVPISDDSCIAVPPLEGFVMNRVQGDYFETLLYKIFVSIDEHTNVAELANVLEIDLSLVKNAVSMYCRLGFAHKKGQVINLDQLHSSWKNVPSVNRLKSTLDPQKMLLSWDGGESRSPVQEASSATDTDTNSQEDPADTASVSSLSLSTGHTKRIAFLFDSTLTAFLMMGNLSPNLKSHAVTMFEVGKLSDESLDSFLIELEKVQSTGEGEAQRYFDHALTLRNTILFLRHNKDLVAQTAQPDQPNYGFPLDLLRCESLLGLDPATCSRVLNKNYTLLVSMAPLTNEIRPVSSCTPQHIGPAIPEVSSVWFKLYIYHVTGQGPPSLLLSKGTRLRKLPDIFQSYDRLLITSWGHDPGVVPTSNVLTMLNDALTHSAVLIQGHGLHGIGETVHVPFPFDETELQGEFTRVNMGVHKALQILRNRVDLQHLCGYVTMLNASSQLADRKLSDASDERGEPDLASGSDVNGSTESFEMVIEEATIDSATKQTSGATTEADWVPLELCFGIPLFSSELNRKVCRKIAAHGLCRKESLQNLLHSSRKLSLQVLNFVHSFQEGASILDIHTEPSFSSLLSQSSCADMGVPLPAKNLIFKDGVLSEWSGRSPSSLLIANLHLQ
# UniProt Q5JTJ3, sequence (Q5JTJ3 whole entry, one chain of several): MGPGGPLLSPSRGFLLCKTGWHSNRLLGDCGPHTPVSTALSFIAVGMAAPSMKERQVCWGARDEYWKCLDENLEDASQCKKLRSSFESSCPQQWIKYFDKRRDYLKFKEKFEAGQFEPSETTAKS
# UniProt Q7L5N7, sequence (Q7L5N7 whole entry, one chain of several): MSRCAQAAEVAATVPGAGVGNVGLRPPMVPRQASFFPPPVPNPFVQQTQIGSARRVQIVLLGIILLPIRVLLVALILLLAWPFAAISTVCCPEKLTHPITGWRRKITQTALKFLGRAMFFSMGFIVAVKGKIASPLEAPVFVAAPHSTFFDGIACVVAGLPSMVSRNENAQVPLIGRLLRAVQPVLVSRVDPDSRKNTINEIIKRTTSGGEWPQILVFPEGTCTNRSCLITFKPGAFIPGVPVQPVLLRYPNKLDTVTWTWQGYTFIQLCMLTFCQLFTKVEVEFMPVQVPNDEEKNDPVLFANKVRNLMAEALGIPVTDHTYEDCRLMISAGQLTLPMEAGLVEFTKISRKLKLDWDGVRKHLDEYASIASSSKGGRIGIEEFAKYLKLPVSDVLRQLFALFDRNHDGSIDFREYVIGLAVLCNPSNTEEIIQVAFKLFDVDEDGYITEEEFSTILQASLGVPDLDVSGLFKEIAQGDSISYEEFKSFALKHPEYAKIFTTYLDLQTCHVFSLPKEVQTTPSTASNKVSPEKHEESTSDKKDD
# UniProt Q14156, sequence (Q14156 whole entry): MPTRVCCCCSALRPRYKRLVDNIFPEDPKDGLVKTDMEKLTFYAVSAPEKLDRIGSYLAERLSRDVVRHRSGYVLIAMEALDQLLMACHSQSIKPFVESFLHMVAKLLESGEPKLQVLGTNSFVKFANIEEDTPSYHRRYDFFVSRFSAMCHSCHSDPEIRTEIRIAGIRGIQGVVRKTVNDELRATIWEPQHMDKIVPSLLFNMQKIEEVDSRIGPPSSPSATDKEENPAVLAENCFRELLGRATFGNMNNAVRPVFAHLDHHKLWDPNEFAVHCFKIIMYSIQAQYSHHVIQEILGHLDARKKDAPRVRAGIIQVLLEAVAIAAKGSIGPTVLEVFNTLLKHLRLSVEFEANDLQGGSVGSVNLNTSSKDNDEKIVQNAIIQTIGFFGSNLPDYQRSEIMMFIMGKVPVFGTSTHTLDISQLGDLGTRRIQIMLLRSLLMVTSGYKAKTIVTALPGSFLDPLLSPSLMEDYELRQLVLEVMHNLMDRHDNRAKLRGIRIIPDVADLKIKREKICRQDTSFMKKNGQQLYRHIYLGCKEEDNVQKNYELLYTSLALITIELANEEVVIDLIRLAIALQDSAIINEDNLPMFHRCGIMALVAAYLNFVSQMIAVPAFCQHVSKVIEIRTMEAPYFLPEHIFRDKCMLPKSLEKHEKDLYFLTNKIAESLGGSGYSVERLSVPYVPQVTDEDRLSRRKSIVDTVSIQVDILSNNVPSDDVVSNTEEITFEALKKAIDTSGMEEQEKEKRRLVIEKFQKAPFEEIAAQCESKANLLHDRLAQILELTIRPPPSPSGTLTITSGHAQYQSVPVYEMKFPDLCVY
# UniProt Q5QJE6, sequence (Q5QJE6 whole entry): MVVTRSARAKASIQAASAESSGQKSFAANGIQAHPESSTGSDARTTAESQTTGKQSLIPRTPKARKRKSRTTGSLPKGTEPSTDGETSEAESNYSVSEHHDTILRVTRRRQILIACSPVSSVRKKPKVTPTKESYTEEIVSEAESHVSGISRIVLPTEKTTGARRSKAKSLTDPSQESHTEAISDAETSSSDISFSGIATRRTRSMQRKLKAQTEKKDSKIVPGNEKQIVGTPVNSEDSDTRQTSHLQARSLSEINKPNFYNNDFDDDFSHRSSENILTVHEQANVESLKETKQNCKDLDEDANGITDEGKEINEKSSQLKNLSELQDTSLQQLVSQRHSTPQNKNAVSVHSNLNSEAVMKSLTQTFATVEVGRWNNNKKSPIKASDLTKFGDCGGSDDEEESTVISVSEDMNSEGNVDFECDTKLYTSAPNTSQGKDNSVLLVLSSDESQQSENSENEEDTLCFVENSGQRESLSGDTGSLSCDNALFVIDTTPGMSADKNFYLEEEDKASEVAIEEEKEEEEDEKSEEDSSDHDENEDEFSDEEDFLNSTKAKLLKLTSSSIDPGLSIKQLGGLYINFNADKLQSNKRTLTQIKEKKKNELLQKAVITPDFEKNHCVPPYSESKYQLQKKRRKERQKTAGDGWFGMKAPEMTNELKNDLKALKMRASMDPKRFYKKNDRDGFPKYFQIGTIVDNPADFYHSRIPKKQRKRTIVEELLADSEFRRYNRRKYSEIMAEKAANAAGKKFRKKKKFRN
# UniProt Q13572, sequence (Q13572 whole entry): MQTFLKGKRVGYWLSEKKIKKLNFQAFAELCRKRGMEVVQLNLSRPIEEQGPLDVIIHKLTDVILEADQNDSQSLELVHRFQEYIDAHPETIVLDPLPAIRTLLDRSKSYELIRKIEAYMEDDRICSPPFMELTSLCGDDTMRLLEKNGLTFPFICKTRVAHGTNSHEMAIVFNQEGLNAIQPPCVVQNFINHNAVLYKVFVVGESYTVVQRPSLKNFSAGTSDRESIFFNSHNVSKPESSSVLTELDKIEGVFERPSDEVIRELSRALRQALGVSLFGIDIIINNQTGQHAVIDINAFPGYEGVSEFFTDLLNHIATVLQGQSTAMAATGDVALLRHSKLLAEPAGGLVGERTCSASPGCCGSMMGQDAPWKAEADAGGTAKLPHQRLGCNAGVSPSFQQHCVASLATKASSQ
Target,NP40-soluble protein abundance (concentration: 1mM),NP40-soluble protein abundance (concentration: 2mM),NP40-soluble protein abundance (concentration: 4mM),NP40-soluble protein abundance (concentration: 6mM),NP40-soluble protein abundance (concentration: 8mM),NP40-soluble protein abundance (concentration: 10mM)
UniProt Q5T011|Q5T011-5,0.882 ± 0.14,0.91 ± 0.071,0.912 ± 0.076,0.864 ± 0.16,0.809 ± 0.045,0.803 ± 0.056
UniProt Q8WZA9,1.03 ± 0.023,1.08 ± 0.07,1.04 ± 0.059,0.988 ± 0.028,0.981 ± 0.021,0.989 ± 0.067
UniProt Q8WUQ7|Q8WUQ7-2,1.05 ± 0.027,1.05 ± 0.027,1.09 ± 0.03,1.06 ± 0.023,1.06 ± 0.031,1.11 ± 0.063
TAF9 (UniProt Q16594),1.009 ± 0.0054,1.04 ± 0.02,1.01 ± 0.018,1.01 ± 0.018,1.03 ± 0.016,1.05 ± 0.039
UniProt Q8IXQ5|Q8IXQ5-2|Q8IXQ5-5,0.984 ± 0.042,0.979 ± 0.018,0.974 ± 0.029,0.9744 ± 0.0094,0.983 ± 0.044,0.9769 ± 0.0044
RHOT2 (UniProt Q8IXI1),1.02 ± 0.021,1 ± 0.073,1.02 ± 0.03,0.9999 ± 0.006,1.004 ± 0.01,1.02 ± 0.034
UniProt Q8IWI9|Q8IWI9-3|Q8IWI9-4,1.02 ± 0.023,1.01 ± 0.021,1.01 ± 0.047,0.953 ± 0.014,0.924 ± 0.029,0.944 ± 0.046
PPWD1 (UniProt Q96BP3),0.984 ± 0.013,0.933 ± 0.087,1 ± 0.06,1.01 ± 0.037,1.04 ± 0.042,1.02 ± 0.036
NUBPL (UniProt Q8TB37),1 ± 0.045,1.01 ± 0.057,1.02 ± 0.05,1.06 ± 0.092,1.03 ± 0.092,1.05 ± 0.076
UniProt Q7Z7K6|Q7Z7K6-3,1.08 ± 0.068,1.153 ± 0.0086,1.3 ± 0.087,1.51 ± 0.12,1.72 ± 0.052,2.1 ± 0.13
TMED4 (UniProt Q7Z7H5),1.017 ± 0.0076,0.973 ± 0.026,0.99 ± 0.032,1.02 ± 0.036,1.02 ± 0.025,1 ± 0.038
EIF3A (UniProt Q14152),1.05 ± 0.029,1.08 ± 0.044,1.12 ± 0.087,1.19 ± 0.12,1.25 ± 0.12,1.38 ± 0.19
UniProt Q16666|Q16666-2,1.06 ± 0.052,1.11 ± 0.023,1.22 ± 0.069,1.43 ± 0.14,1.49 ± 0.14,1.53 ± 0.19
USP34 (UniProt Q70CQ2),0.958 ± 0.032,0.925 ± 0.044,0.955 ± 0.026,0.885 ± 0.021,0.877 ± 0.033,0.873 ± 0.014
FAM91A1 (UniProt Q658Y4),0.958 ± 0.033,0.915 ± 0.068,0.961 ± 0.031,0.99 ± 0.041,1.01 ± 0.034,0.975 ± 0.054
EPM2AIP1 (UniProt Q7L775),0.961 ± 0.015,0.94 ± 0.032,0.96 ± 0.025,0.947 ± 0.028,0.9617 ± 0.0055,0.958 ± 0.041
DNAJB14 (UniProt Q8TBM8),0.975 ± 0.025,0.987 ± 0.066,0.971 ± 0.028,0.953 ± 0.039,0.952 ± 0.035,0.947 ± 0.035
UniProt Q8TAT6|Q8TAT6-2,0.955 ± 0.025,0.961 ± 0.022,0.968 ± 0.044,0.983 ± 0.015,0.991 ± 0.036,1.02 ± 0.025
EHBP1L1 (UniProt Q8N3D4),1.06 ± 0.028,1.11 ± 0.099,1.07 ± 0.11,1.02 ± 0.034,1.01 ± 0.059,1.01 ± 0.08
UniProt Q7Z2K8|Q7Z2K8-2,0.958 ± 0.012,0.913 ± 0.023,1.12 ± 0.049,1.1 ± 0.038,0.932 ± 0.057,0.932 ± 0.031

Target,NP40-soluble protein abundance (concentration: 1mM),NP40-soluble protein abundance (concentration: 2mM),NP40-soluble protein abundance (concentration: 4mM),NP40-soluble protein abundance (concentration: 6mM),NP40-soluble protein abundance (concentration: 8mM),NP40-soluble protein abundance (concentration: 10mM)
UniProt Q5RI15|Q5RI15-2,1.12 ± 0.073,1.13 ± 0.1,1.05 ± 0.034,1.1 ± 0.044,1.05 ± 0.049,1.11 ± 0.04
UniProt Q6P6C2|Q6P6C2-1,1.15 ± 0.065,1.17 ± 0.036,1.22 ± 0.07,1.24 ± 0.13,1.3 ± 0.13,1.33 ± 0.11
UniProt Q15223,1.01 ± 0.026,1.028 ± 0.0082,1.011 ± 0.0089,1.01 ± 0.011,0.997 ± 0.023,1.01 ± 0.028
UniProt Q7L4P6|Q7L4P6-2,1.21 ± 0.13,1.37 ± 0.095,1.2 ± 0.15,1.14 ± 0.16,1.03 ± 0.043,1.23 ± 0.19
ERCC6L (UniProt Q2NKX8),0.998 ± 0.022,1.01 ± 0.036,0.993 ± 0.04,0.95 ± 0.032,0.942 ± 0.045,0.949 ± 0.064
UniProt Q86YS7,0.973 ± 0.015,0.97 ± 0.016,0.982 ± 0.017,0.942 ± 0.012,0.919 ± 0.015,0.948 ± 0.018
UniProt Q8TEX9|Q8TEX9-2,1.01 ± 0.026,0.974 ± 0.059,0.99 ± 0.017,0.9956 ± 0.0059,1.007 ± 0.0054,0.981 ± 0.025
MTDH (UniProt Q86UE4),1.13 ± 0.046,1.3 ± 0.16,1.32 ± 0.073,1.46 ± 0.2,1.47 ± 0.17,1.58 ± 0.17
UniProt Q92614|Q92614-2|Q92614-4,1.02 ± 0.025,1.05 ± 0.026,1.01 ± 0.014,0.984 ± 0.045,0.955 ± 0.026,0.971 ± 0.042
TRAPPC5 (UniProt Q8IUR0),0.946 ± 0.055,0.933 ± 0.043,0.959 ± 0.073,1.187 ± 0.002,1.18 ± 0.043,1.12 ± 0.13
UniProt Q92793|Q92793-2,1.05 ± 0.037,1.05 ± 0.028,1.01 ± 0.035,1.01 ± 0.04,1.02 ± 0.015,1.05 ± 0.02
DNTTIP2 (UniProt Q5QJE6),1.1 ± 0.036,1.2 ± 0.022,1.27 ± 0.06,1.34 ± 0.083,1.4 ± 0.12,1.53 ± 0.16
OVCA2 (UniProt Q8WZ82),1.01 ± 0.018,0.992 ± 0.052,1.01 ± 0.062,0.981 ± 0.018,1.01 ± 0.041,0.999 ± 0.03
UniProt Q16611|Q16611-2,0.994 ± 0.035,0.952 ± 0.016,0.985 ± 0.043,0.96 ± 0.023,0.974 ± 0.032,0.932 ± 0.026
ABHD11 (UniProt Q8NFV4),1.02 ± 0.035,1.046 ± 0.0096,1.04 ± 0.023,0.995 ± 0.028,1 ± 0.02,1.01 ± 0.048
UniProt Q7L5N7|A0A087X0A3|Q7L5N7-2,0.987 ± 0.031,0.966 ± 0.051,0.979 ± 0.037,0.99 ± 0.035,0.985 ± 0.028,1.01 ± 0.036
UniProt Q7L5Y1|Q7L5Y1-4|Q7L5Y1-5,0.992 ± 0.03,1 ± 0.016,1.007 ± 0.0081,0.99 ± 0.04,1.01 ± 0.013,0.996 ± 0.0075
POLA2 (UniProt Q14181),0.994 ± 0.014,0.974 ± 0.028,1 ± 0.044,1.04 ± 0.03,1.02 ± 0.021,1.03 ± 0.025
UniProt Q5JTJ3|Q5JTJ3-2|Q5JTJ3-3|X6R5Z6,1.02 ± 0.015,1.04 ± 0.081,0.991 ± 0.038,0.97 ± 0.043,0.943 ± 0.016,0.966 ± 0.046
UniProt Q93074-2,1.01 ± 0.032,1 ± 0.028,1.06 ± 0.019,0.971 ± 0.08,0.984 ± 0.042,0.999 ± 0.067

Target,NP40-soluble protein abundance (concentration: 1mM),NP40-soluble protein abundance (concentration: 2mM),NP40-soluble protein abundance (concentration: 4mM),NP40-soluble protein abundance (concentration: 6mM),NP40-soluble protein abundance (concentration: 8mM),NP40-soluble protein abundance (concentration: 10mM)
PSME4 (UniProt Q14997),0.9678 ± 0.0088,0.905 ± 0.072,0.968 ± 0.045,0.884 ± 0.075,0.925 ± 0.11,0.884 ± 0.11
CLYBL (UniProt Q8N0X4),1.01 ± 0.016,0.978 ± 0.013,1 ± 0.02,0.982 ± 0.043,0.9692 ± 0.0037,0.9819 ± 0.0062
UniProt Q14156|Q14156-2,0.9764 ± 0.0041,0.961 ± 0.041,0.9737 ± 0.0064,0.952 ± 0.023,0.973 ± 0.015,0.953 ± 0.018
UniProt Q8NBP0|Q8NBP0-2,0.998 ± 0.019,0.97 ± 0.025,0.9847 ± 0.0052,0.984 ± 0.025,0.992 ± 0.032,0.991 ± 0.027
ITPK1 (UniProt Q13572),1.019 ± 0.0014,1.035 ± 0.0039,1.01 ± 0.014,0.992 ± 0.025,1.02 ± 0.04,0.9738 ± 0.0084
CAND1 (UniProt Q86VP6),0.971 ± 0.024,0.947 ± 0.03,0.983 ± 0.035,1.01 ± 0.084,1.03 ± 0.044,0.992 ± 0.058
DHX38 (UniProt Q92620),1.016 ± 0.0095,1.03 ± 0.037,1.03 ± 0.012,1.01 ± 0.055,1.04 ± 0.034,1.03 ± 0.023
UniProt Q5FWF5,1.01 ± 0.012,1.012 ± 0.0086,1 ± 0.026,1.04 ± 0.035,1.029 ± 7.1e-05,1.06 ± 0.023
UniProt Q92576|Q92576-2,1.046 ± 0.0099,1.09 ± 0.048,1.08 ± 0.008,1.08 ± 0.07,1.09 ± 0.04,1.11 ± 0.046
UniProt Q6UXH1|Q6UXH1-4|Q6UXH1-5|Q6UXH1-6,1.01 ± 0.032,1.07 ± 0.056,1.01 ± 0.029,0.964 ± 0.019,0.956 ± 0.045,1.01 ± 0.029
SYAP1 (UniProt Q96A49),1 ± 0.046,1.06 ± 0.077,0.952 ± 0.072,0.94 ± 0.021,0.94 ± 0.039,0.918 ± 0.08
TTC37 (UniProt Q6PGP7),0.822 ± 0.084,0.793 ± 0.14,0.791 ± 0.11,0.768 ± 0.077,0.761 ± 0.078,0.76 ± 0.079
UniProt Q8NDV3-2|Q8NDV3-3,0.953 ± 0.039,0.942 ± 0.011,0.928 ± 0.015,0.977 ± 0.0022,0.945 ± 0.025,0.944 ± 0.033
UniProt Q5XUX1|Q5XUX1-3|Q5XUX1-2,0.986 ± 0.017,0.96 ± 0.042,0.976 ± 0.026,0.993 ± 0.021,0.982 ± 0.024,0.969 ± 0.028
KBTBD7 (UniProt Q8WVZ9),0.977 ± 0.014,0.9633 ± 0.004,0.959 ± 0.025,0.987 ± 0.01,1.03 ± 0.018,0.988 ± 0.03
GATAD2B (UniProt Q8WXI9),1.01 ± 0.014,1.06 ± 0.046,1.024 ± 0.0076,1.01 ± 0.049,0.994 ± 0.035,1.02 ± 0.03
UniProt Q15390|H0YBZ4|Q15390-2,1.008 ± 0.0075,1.05 ± 0.071,1.01 ± 0.02,1 ± 0.011,0.9719 ± 0.0073,0.989 ± 0.021
CCDC6 (UniProt Q16204),0.993 ± 0.023,1.06 ± 0.037,0.979 ± 0.041,0.957 ± 0.024,0.9475 ± 0.0034,0.916 ± 0.027
EIF4EBP1 (UniProt Q13541),0.949 ± 0.016,1.032 ± 0.008,0.998 ± 0.1,0.9563 ± 0.0018,0.961 ± 0.059,0.96 ± 0.047
TBRG4 (UniProt Q969Z0),0.984 ± 0.03,0.953 ± 0.033,0.955 ± 0.012,0.959 ± 0.028,0.941 ± 0.022,0.935 ± 0.054
